Assay in all cases: NCI-60 one-dose screen, 48 h (100 = growth as untreated, 0 = no growth, -100 = all killed)
For assay [1], the system named is NCI-H23 lung. Particulars: 10 µM unless noted.
For assay [2], the system named is NCI-H322M lung. Particulars: 10 µM unless noted.
Assay [3] relates to HOP-62 NSCLC. To be noted: 10 µM unless noted.
Assay [4] deals with HOP-92 NSCLC. To be noted: 10 µM unless noted.
The test system of assay [5] is NCI-H522 lung. To be noted: 10 µM.
For assay [6], the system named is A549/ATCC NSCLC. To be noted: 10 µM unless noted.
The subject of assay [7] is 786-0 renal. Particulars: 10 µM unless noted.
Assay [8] has as its system NCI-H460 lung. To be noted: 10 µM unless noted.
Assay [9] has as its system COLO 205 colon. Particulars: 10 µM unless noted.
For assay [10], the system named is NCI-H226 lung. To be noted: 10 µM.

The panel holds about 83,000 compounds, 20% with a hit somewhere; the sample as a whole holds those more often.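 The test compound was applied at a single concentration to cells in 96-well plates for 48 hours, and percent growth was recorded.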 Unmarked numbers belong to inactive results. The source made the active and inactive calls. Rule for the calls: active = growth percent below 10; inactive = the rest.

With `O=C(NCc1ccc(F)cc1)C1CN(c2ccc(Cl)cc2)N(c2ccc(Cl)cc2)C1=O` (stereo not given), the growth in [1] was 78.8%; in assay [2] it was 93.1%; in [3] it was 60.5%; in assay [4], 91.1%; in assay [5] it was 52.5%; in assay [6] it was 48.8%. Besides, in assay [7], the growth was 79.1%.
As to `CCOC(=O)C1=C(C)N2C(=NC3=C(CCCC/C3=C\c3cc(OC)c(OC)c(OC)c3)C2c2cc(OC)c(OC)c(OC)c2)S1` (stereo not given), the growth was 61.9% in assay [1]; 96.5% in assay [2]; 50% in assay [3]; 60% in assay [8]; 60.3% in assay [6]; 81.2% in assay [9].
As for `c1ccc(-c2nc(N3CCOCC3)c3c4c(sc3n2)CCCCCC4)nc1`, the growth in [1] is 62.1%; in assay [2] it was 73%; in [3] it was 70.3%; in assay [8] it was 33.6%; in [6] it was 28.9%; in assay [7] it was 87.1%. Moreover, the growth in assay [9] is 68.5%.
On to `CON=C1C[C@]2(C[C@@H]3C[C@@H](C/C=C(\C)C[C@@H](C)/C=C/C=C4\CO[C@@H]5[C@H](O)C(C)=C[C@@H](C(=O)O3)[C@]45O)O2)O[C@H](/C(C)=C/C(C)C)[C@H]1C`, for which the growth in assay [10] is 72%; in [2], 72.1%; in assay [3], 76.5%; in assay [8] it was 39.3%; in assay [4], 24.8%; in assay [5] it was 50.5%. In addition, the growth in assay [6] was 48.7%; in assay [7], 65.5%; in assay [9], 59.1%.
In the case of `c1ccc2cc(Cn3c(-c4ccc5ccccc5c4)[n+](Cc4ccc5ccccc5c4)c4ccccc43)ccc2c1`, the growth in [1] is -56.2% (active); in assay [2], -7.14% (active); in assay [3], -66.8% (active); in assay [4] it was -60.3% (active); in assay [6], -65.3% (active); in assay [7], -95.1% (active). The growth in assay [9] is -69.5% (active).
Turning to `O=C1NC(=O)C(CSc2ccccc2)(c2ccccc2)N1` (stereo not given), the growth in assay [1] was 97.7%; in assay [2] it was 86.5%; in assay [3], 97.3%; in assay [4] it was 90.8%; in [6], 92.4%; in assay [7] it was 103%. Moreover, the growth in assay [9] is 98%.
In the case of `COc1ccc(Nc2[nH]n(C3=Nc4ccccc4Sc4ccccc43)c(=O)c2C#N)cc1`, the growth in assay [1] is 28.3%; in assay [2], 89.1%; in [3], 75.9%; in [5], 29.6%; in assay [6], 55.2%; in [7], 64.7%. Further, the growth in assay [9] was 15.1%.
Regarding `O=C(CCc1nnc2sc(/C=C\c3ccccc3)nn12)c1nc2ccccc2[nH]1`, the growth in assay [1] was 73.4%; in assay [3], 75.8%; in assay [8], 96.7%; in [4], 52.9%; in assay [5] it was 95.1%; in assay [6], 97.5%. Moreover, the growth in [7] is 89.7%; in assay [9], 90.7%.
For `COc1cccc(C2CC(=O)Nc3cc4c(cc32)OCO4)c1OC` (stereo not given), the growth in [1] is 92.3%; in assay [2], 88.3%; in [3], 98.2%; in assay [5] it was 87.4%; in [6], 89.8%; in assay [7], 114%. The growth in assay [9] was 107%.
Regarding `COc1cc(-c2nc3ccccc3o2)cc(CN2CCN(c3ccccc3)CC2)c1O`, the growth in assay [1] is 37.8%; in [3], 47.1%; in assay [8], 51%; in assay [4] it was 81.8%; in assay [5], 58.4%; in assay [6], 30.2%. Further, the figures for the growth in assay [7] and in assay [9] were 90.2% and 117%, respectively.
Turning to `CCOc1ccc(-c2cnnn2-c2nonc2-n2cccc2)cc1`, the growth is 17.3% in assay [1]; 31.6% in [3]; 10.2% in assay [8]; 25.4% in assay [4]; -55.9% (active) in [5]; 17.2% in assay [6]. Also, the growth is 37.3% in [7] and -75.2% (active) in assay [9].
Consider `CCN(c1ccc(C(=O)N2CCN(c3ccccc3)CC2)cc1)S(C)(=O)=O`, for which the growth in assay [1] is 103%; in assay [2], 102%; in assay [3], 104%; in assay [6] it was 105%; in [7], 101%; in assay [9] it was 113%.
As for `c1ccc2c(c1)oc1cc3c(cc12)nnc1cccn13`, the growth was 98.5% in assay [10]; 90.9% in assay [2]; 116% in assay [3]; 112% in assay [8]; 120% in [4]; 96.7% in assay [5]. The growth in assay [6] is 97.1%; in assay [7] it was 121%.
For `CCCCc1ccc(NC(=O)C(F)(F)F)cc1`, the growth in [1] is 106%; in assay [3], 102%; in [8], 108%; in [4] it was 104%; in [5], 82%; in assay [6], 102%. For the same compound, the growth in [7] is 91.8%; in assay [9] it was 107%.
For `Nc1cc(Br)c(-c2nnc(CCC(=O)c3nc4ccccc4[nH]3)o2)c(Br)c1`, the growth in assay [1] was 70.8%; in assay [3] it was 82.2%; in [8], 102%; in [4] it was 26.3%; in assay [5] it was 24.6%; in assay [6], 90.7%. The growth was 85.8% in [7] and 70.6% in assay [9].
Turning to `CCCN(CCC)c1ccc(/C=C/c2ccc3cc(OCC)ccc3n2)cc1`, the growth is 83.8% in [1]; 105% in assay [2]; 125% in [3]; 76.8% in assay [5]; 87.4% in [6]; 91.1% in [7]. Besides, in [9], the growth was 112%.
In the case of `COc1cccc(Nc2nc(NCCO)c3ccccc3n2)c1`, the growth in [1] is 85.8%; in assay [2], 86.4%; in [3] it was 93.1%; in assay [5] it was 70.8%; in assay [6], 68.3%; in [7] it was 86%. Also, the growth in assay [9] was 108%.
On to `O=c1onc(-c2ccccc2)c2ccccc12`, for which the growth is 104% in assay [1]; 117% in assay [3]; 109% in assay [8]; 95.4% in assay [4]; 101% in assay [5]; 109% in assay [6]. Further, the growth in [7] was 105%; in [9], 119%.
For the compound `FC(F)(F)Oc1ccc2c(c1)C[C@H]1C[C@@H](c3ccoc3)N2O1`, the growth in assay [1] was 96.5%; in [2], 117%; in [8] it was 114%; in [4] it was 82.8%; in assay [5], 99.6%; in [6], 92.1%. Moreover, the values for the growth in [7] and in assay [9] were 105% and 110%, respectively.
With `Clc1ccc(C2=Nc3cccc4cccc(c34)N2)cc1Cl`, the growth in assay [1] was 76.9%; in [2], 103%; in assay [8], 100%; in assay [4], 92.9%; in [5], 62%; in [6], 99.6%. The growth in assay [7] is 111%; in assay [9] it was 100%.
Turning to `COc1ccc2nc(-n3nc(C)cc3C)c(-n3nc(C)cc3C)nc2c1`, the growth in assay [1] is 97.1%; in assay [3], 105%; in assay [4], 115%; in assay [5], 100%; in assay [6] it was 115%; in [7], 105%. Also, the growth in assay [9] is 113%.
In the case of `CC(=O)c1cc(C)c(OC(=O)c2ccccc2)c(C)c1`, the growth in [1] is 89.8%; in assay [2], 119%; in assay [3] it was 96.8%; in [4], 96.1%; in assay [7], 100%; in [9] it was 93.9%.
On to `C[C@H]1C(=O)C23CCC1C[C@@]21O[C@@H]2C(C)(C)C=CC(=O)C23COC1=O`, for which the growth in [10] was 94.2%; in assay [2] it was 105%; in assay [3] it was 101%; in assay [8], 101%; in assay [4], 114%; in assay [5] it was 93.2%. Besides, the growth in [6] was 83.9%; in assay [7], 109%; in assay [9] it was 105%.
As to `CCOC(=O)n1cc(C2=C(c3cn(C)c4ccccc34)COC2=O)c2ccccc21`, the growth in [1] is 30%; in [2], 47.4%; in assay [8] it was 3.7% (active); in assay [4] it was 37.9%; in assay [6], 22.6%; in assay [7] it was 27.5%. The growth in [9] is -31.2% (active).
`Cc1nc2ccc(Cl)cc2n1C`: the growth in assay [1] is 107%; in assay [2] it was 108%; in assay [8] it was 109%; in [4], 105%; in assay [5] it was 90.2%; in assay [6] it was 103%. Besides, the growth in [7] is 101%.
Turning to `Cn1c(=O)c2c(-c3ccccc3F)n(-c3ccc4c(c3)OCO4)cc2n(C)c1=O`, the growth is 95.2% in assay [1]; 102% in assay [3]; 99.4% in [8]; 91.5% in assay [5]; 99.8% in assay [6]; 102% in [7]. The growth in [9] was 106%.
`Clc1ccc2c(c1)C[C@H]1C[C@@H](c3cccs3)N2O1`: the growth in [1] is 106%; in assay [2], 99.7%; in assay [8], 104%; in [4] it was 69.8%; in assay [5] it was 102%; in [6], 98.2%. Besides, the growth was 108% in [7] and 112% in assay [9].

(Values after PubChem BioAssay (NCI).)
